# Data reported in PubChem BioAssay (NCATS).
# Where “and” joins values, the source holds several entries; their conditions need not be identical. Equal entries are not always repeated. Inconclusive results are not listed. Entries that show only a call come without a potency. Calls of active or inactive are those of the source. The call rests on the fitted dose curve; in most records, active means well fitted cell-killing curve with a large enough effect; inconclusive means small, poorly fitted or top-dose-only effect; inactive means flat fitted curve, though single readings scatter.
# Test: Cellular viability qHTS for adrenocortical cancer (ACC) cell line NCI-H295R (AID 1963990); further: nearly all actives have a fitted effect of over 60% in size
# Settings: CellTiter-Glo ATP luminescence, 48 h; series mostly up to 46.1 µM
# Method in brief: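 Viability of NCI-H295R after 48 h of treatment (final up to 46 uM) measured through cellular ATP luminescence.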
# Potency means the concentration at half of the fitted maximal effect.
row,Compound,Potency
1,Cc1noc(C)c1-c1ccc(-c2cc(C(N)=O)c(NC(N)=O)s2)c(O[C@H]2CCNC2)c1,inactive
2,O=C(O)C1=CO[C@@H](O[C@@H]2O[C@H](CO)[C@@H](O)[C@H](O)[C@H]2O)[C@@H]2C(CO)=CC[C@H]12,inactive
3,CC(=O)Nc1ccc(OCCOCCOc2ccc(NC(C)=O)cc2)cc1,inactive
4,CN1CCN(C2CCC(n3cc(-c4ccc(Oc5ccccc5)cc4)c4c(N)ncnc43)CC2)CC1 (stereo unspecified),7.08 µM (active)
5,COc1ccc(Cl)cc1C(=O)NCCc1ccc(S(=O)(=O)NC(=O)NC2CCCCC2)cc1,inactive
6,COc1cc(C(=O)O)ccc1NC(=O)[C@@H]1N[C@@H](CC(C)(C)C)[C@](C#N)(c2ccc(Cl)cc2F)[C@H]1c1cccc(Cl)c1F,inactive
7,COc1ccc2cc(OCC3(C(=O)O)CN(C(=O)c4ccc(F)cc4)C3)ccc2c1,inactive
8,CCC(=C/[C@H](C)C/C=C/C(C)=C/[C@@H](C)C(=O)[C@@H](C)[C@H](O)[C@@H](C)C/C(C)=C/C(=O)O)/C=C/[C@@H]1OC(=O)C=C[C@@H]1C,0.01 µM (active)
9,COc1cccc2c1C(=O)c1c(O)c3c(c(O)c1C2=O)C[C@@](O)(/C(CO)=N/NC(=O)CCCCCN1C(=O)C=CC1=O)C[C@@H]3O[C@H]1C[C@H](N)[C@H](O)[C@H](C)O1,14.1 µM (active)
10,CN(C)/N=N/c1nc[nH]c1C(N)=O,inactive
11,C[C@@H]1O[C@@H](OC[C@H]2O[C@@H](Oc3c(-c4ccc(O)c(O)c4)oc4cc(O)cc(O)c4c3=O)[C@H](O)[C@@H](O)[C@@H]2O)[C@H](O)[C@H](O)[C@H]1O,inactive
12,C[C@]12CCC3[C@@H](CC[C@H]4NC(=O)C=C[C@]34C)[C@@H]1CC[C@@H]2C(=O)Nc1cc(C(F)(F)F)ccc1C(F)(F)F (stereo partly specified),inactive
13,C#CC(C)(CC)OC(=O)c1ccccc1C(=O)O (stereo unspecified),inactive
14,C=C1C(=O)O[C@H]2C[C@H](C)C(/C=C/C(C)=O)=CC[C@H]12,7.94 µM (active)
15,CNC[C@H](O)c1cccc(O)c1,inactive
16,CC(C)NCC(O)c1cc(O)cc(O)c1 (stereo unspecified),inactive
17,COc1cc(N2CCN(C)CC2)ccc1Nc1ncc2c(n1)N(C)c1ccccc1C(=O)N2C,14.1 µM (active)
18,O=C1CC2(CCCC2)CC(=O)N1CCNCC1COc2ccccc2O1 (stereo unspecified),inactive

row,Compound,Potency
1,COc1ccc(/C=C\c2cc(OC)c(OC)c(OC)c2)cc1O,0.0089 µM (active)
2,CCS(=O)(=O)Nc1ccc(Oc2ccc(F)cc2F)c(-c2cn(C)c(=O)c3[nH]ccc23)c1,5.01 µM (active)
3,CC(COc1ccccc1)NN (stereo unspecified),inactive
4,Nc1ncnc(Nc2ccc(OCc3ccccc3)c(Cl)c2)c1/C=N/OCCN1CCOCC1,15.8 µM (active)
5,CO[C@@]12[C@H](COC(N)=O)C3=C(C(=O)C(C)=C(N)C3=O)N1C[C@@H]1N[C@@H]12,inactive
6,O=C1NC(=O)[C@@H](c2c[nH]c3ccccc23)[C@H]1c1cn2c3c(cccc13)CCC2,0.355 µM (active)
7,COCc1c(-c2ccc(NC(=O)Nc3cc(C(F)(F)F)ccc3F)c(F)c2)c2c(N)ncnn2c1CN1CCOCC1,inactive
8,O=C(O)Cc1ccccc1Oc1ccc(Cl)cc1Cl,inactive
9,COc1cc(C(=O)N2CCCCCCC2)cc(OC)c1OC,inactive
10,CCN1C(=O)CNc2ncc(-c3ccc(-c4ncn[nH]4)nc3C)nc21,10 µM (active)
11,N=C(N)c1ccc2nc(-c3cc(CC(=O)N[C@@H](CC(=O)O)C(=O)O)cc(-c4cc(S(N)(=O)=O)ccc4O)c3O)[nH]c2c1,inactive
12,COc1cccc2c1C(=O)c1c(O)c3c(c(O)c1C2=O)C[C@@](O)(C(=O)CO)C[C@@H]3O[C@H]1C[C@H](N)[C@H](O)[C@H](C)O1,23.1 µM (active) and 7.08 µM (active)
13,CCN(CC)CCOC(=O)C1(c2ccccc2)CCCC1,inactive
14,CC[C@]1(O)CC2CN(CCc3c([nH]c4ccccc34)[C@@](C(=O)OC)(c3cc4c(cc3OC)N(C)[C@H]3[C@@](O)(C(=O)OC)[C@H](OC(C)=O)[C@]5(CC)C=CCN6CC[C@]43[C@@H]65)C2)C1 (stereo partly specified),14.1 µM (active)
15,CC(C)N(CCC(=O)c1ccc2ccccc2c1)Cc1ccccc1,14.1 µM (active)
16,CCC(Cc1c(I)cc(I)c(N)c1I)C(=O)O (stereo unspecified),inactive
17,COc1cc(C=C2CCC/C(=C\c3ccc(O)c(OC)c3)C2=O)ccc1O,7.31 µM (active)
18,Nc1ncnc2c1ncn2[C@@H]1O[C@H](CO)C[C@H]1O,15.8 µM (active)
